Assay results reported in PubChem BioAssay (NCATS).
Where “and” joins values, the source holds several entries; their conditions need not be identical. Identical values can stand only once. Results filed as inconclusive are left out. Where a call stands in place of a potency, no number is given. Calls of active or inactive are those of the source. Unless noted, calls come from the whole dose curve; as a rule, active = well fitted curve in the direction sought with a large enough effect; inconclusive = small, poorly fitted or top-dose-only effect, or another doubt; inactive = no such curve, though single readings can be large; an effect the other way counts as inactive or inconclusive.

Molecular target: Cytochrome P450 2C19 (Homo sapiens) (UniProt P33261)
Assay: qHTS Assay for Inhibitors and Substrates of Cytochrome P450 2C19 (AID 899); note: nearly all actives have a fitted effect of over 60% in size; note: potency is the fitted concentration of half-maximal effect
Conditions: recombinant CYP2C19, luciferin-H EGE luminescence; series mostly up to 57.1 µM
Summary of the method: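 Luminescent read-out of luciferin formed from Luciferin-H EGE (10uM, equal to KM). Enzyme 5nM in 50mM KPO4; compound added, 10 min at 37C, then NADPH regenerating system for 60 min at 37C. Full inhibition defined by 57uM ketoconazole.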

Chain of Cytochrome P450 2C19 (Homo sapiens) (P33261 whole entry, looked up): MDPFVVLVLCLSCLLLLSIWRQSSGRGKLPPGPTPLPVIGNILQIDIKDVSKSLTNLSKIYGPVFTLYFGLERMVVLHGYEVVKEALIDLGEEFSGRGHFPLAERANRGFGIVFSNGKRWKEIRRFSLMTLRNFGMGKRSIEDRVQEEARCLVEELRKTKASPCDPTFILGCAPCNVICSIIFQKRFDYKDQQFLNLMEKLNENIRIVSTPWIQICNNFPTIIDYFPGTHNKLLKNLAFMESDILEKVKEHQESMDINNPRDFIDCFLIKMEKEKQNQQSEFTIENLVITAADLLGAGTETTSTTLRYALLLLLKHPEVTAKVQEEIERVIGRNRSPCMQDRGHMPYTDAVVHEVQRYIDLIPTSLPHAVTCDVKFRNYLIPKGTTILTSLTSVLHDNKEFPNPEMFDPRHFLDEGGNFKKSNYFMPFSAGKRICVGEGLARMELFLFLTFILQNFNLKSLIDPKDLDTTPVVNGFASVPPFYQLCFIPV

Row | Structure (SMILES) | Potency
1 | NCc1cc(=O)[nH]o1 | inactive
2 | Cc1nc(-c2ccc(-c3ccc(C(=O)N4CCc5cc6c(cc54)C4(CCN(C)CC4)CO6)cc3)c(C)c2)no1 | 3.98 µM (active)
3 | CC1=NN=C(c2ccc(N)cc2)c2cc3c(cc2C1)OCO3 | 7.94 µM (active)
4 | COc1cc2c(cc1OC)[C@@H]1C(=O)c3ccc4c(c3O[C@@H]1CO2)C=CC(C)(C)O4 | 5.01 µM (active)
5 | O=c1cccc2n1CC1CNC[C@H]2C1 | inactive
6 | NC(=O)c1ccc(-c2nc(-c3ccc4c(c3)OCO4)c(-c3ccccn3)[nH]2)cc1 | 2.51 µM (active)
7 | CCCN1CCO[C@@H]2c3cc(O)ccc3OC[C@H]21 | inactive
8 | Cn1cnc(CCN)c1 | inactive
9 | CC(=O)NCCc1c[nH]c2ccccc12 | inactive
10 | O=C1CCCN1CC#CCN1CCCC1 | 0.158 µM (active)

System: not listed separately
Assay: Confirmation and Secondary Assay for Modulators of Hemoglobin Beta Chain Splicing at IVS2 654 locus (AID 910);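 note: HeLa cells stably carrying EGFP split by mutant beta-globin IVS2-654 intron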
Conditions: HeLa EGFP-654 splicing reporter, GFP fluorescence, 48 h; series mostly up to 46.1 µM
Summary of the method: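 HeLa cells stably expressing EGFP interrupted by β-globin IVS2-654 intron, seeded overnight in Opti-MEM/2% FCS, then treated 2 days at 37 °C. Restored splicing read as total peak GFP intensity per well by laser scanning cytometry (488 nm excitation, 500–520 nm emission); 500 nM antisense PNA as control.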

Row | Structure (SMILES) | Potency
11 | O=C(O)CCCOc1ccc(Cl)cc1Cl | inactive
12 | CC(Cc1ccc(O)cc1)NCC(O)c1cc(O)cc(O)c1 (configuration not stated) | inactive
13 | NCCc1c[nH]c2ccccc12 | inactive
14 | CCC(=O)OC1CCC2C3CCC4=CC(=O)CC[C@@]4(C)C3CC[C@]12C (some centres not stated) | inactive
15 | NC(N)=NOCCC(N)C(=O)O (configuration not stated) | inactive
16 | C#CC1(O)CCC2C3CCC4=CC(=O)CCC4(C)C3CCC21C (configuration not stated) | inactive
17 | O=C1CCCN1CC#CCN1CCCC1 | inactive
18 | CCCCCCCCCCCCCCCC[N+](C)(C)C | inactive

System: not listed separately
Assay: qHTS Assay for Identification of Small Molecule Agonists for Hypoxia Response Element Signaling Pathway (AID 914; active = well fitted activation curve with a large enough effect in the signal ratio, with a control signal flat, not every such curve was filed as active; the % refers to the signal ratio)
Conditions: ME-180 (cervical carcinoma) HRE-bla reporter, beta-lactamase ratio, CoCl2, 17 h; hits give high values
Summary of the method: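 In Opti-MEM containing 0.5% dialyzed FBS and 10 mM HEPES, ME-180 HRE-bla cells received a compound titration and EC50 CoCl2. They were incubated 17 hours, then CCF4-loaded 2.5 hours at room temperature before ratio reading.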

Row | Structure (SMILES) | activation
19 | NCCc1c[nH]c2ccc(O)cc12 | 17.2% (inactive) and 2.69% (inactive)
20 | CC(C)Oc1cccnc1N(C)C1CCN(Cc2ccccc2)CC1 | -11.6% (inactive)
21 | NCCc1c[nH]c2ccccc12 | -27.7% (inactive)
22 | O=C(O)Cc1cnc[nH]1 | 7.21% (inactive)
